Test [1] can be described thus: NCI Yeast Anticancer Drug Screen. Data for the rad50 strain (AID 155).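 Note: 0% = growth of vehicle-only cultures of the same strain.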 The following applies: S. cerevisiae rad50 strain growth inhibition, hits give high values; at 50.0 µM unless noted. The procedure, abridged:
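A DNA repair-deficient yeast mutant serves as the test organism; compound-induced growth inhibition is calculated against vehicle-treated cells.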

The nature of test [2]: NCI Yeast Anticancer Drug Screen. Data for the mec2-1 strain (AID 157). Conditions: S. cerevisiae mec2-1 strain, hits give high values; at 50.0 µM unless noted. The procedure, abridged: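 Cells of the genetically defined mec2-1 yeast strain are incubated with test compound. Inhibition of growth is calculated against vehicle-treated controls.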
Test [3] in a line: NCI Yeast Anticancer Drug Screen. Data for the sgs1 mgt1 strain (AID 161).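 Note: 0% = growth of cultures given vehicle only.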 The following applies: S. cerevisiae sgs1 mgt1 strain, hits give high values; at 50.0 µM unless noted. A digest of the protocol: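 Mutant yeast exposed to compound; growth scored against vehicle-only wells.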
The nature of test [4]: NCI Yeast Anticancer Drug Screen. Data for the cln2 rad14 strain (AID 165).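 Note: 0% = growth equal to vehicle treated cultures.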 Conditions: S. cerevisiae cln2 rad14 strain, hits give high values; at 50.0 µM unless noted. The procedure, abridged: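 The screen exposed genetically defined yeast (cln2 rad14) to test compounds and scored growth inhibition relative to vehicle-treated controls.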
Test [5] can be described thus: NCI Yeast Anticancer Drug Screen. Data for the bub3 strain (AID 167). The following applies: S. cerevisiae bub3 mutant strain, hits give high values; at 50.0 µM unless noted. A digest of the protocol: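 Inhibition values come from growth of compound-treated mutant yeast normalised to vehicle-treated controls.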
A short description of test [6]: NCI Yeast Anticancer Drug Screen. Data for the mlh1 rad18 strain (AID 175). Conditions: S. cerevisiae mlh1 rad18 strain growth inhibition, hits give high values; at 50.0 µM unless noted. The procedure, abridged: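 Compound-treated yeast growth, normalised to vehicle controls. Strain bears defined DNA repair mutations.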

The panel holds about 79,000 compounds, 15% with a hit somewhere; the sample as a whole holds those more often. Values without a mark were called inactive. The source made the active and inactive calls. Cut-off read from the data, not from the text of the source: active = growth inhibition above about 70%; inactive = the rest.

In the case of `O=c1nc2sccn2c2ncccc12`, the growth inhibition in test [1] was -18.5%; in test [2] it was 5.35%; in test [3] it was -11.8%; in test [4], 46.6%; in test [5], 10.9%; in test [6], 16.1%.
For `COC(=O)CSSC(C)C`, the growth inhibition in test [1] is -29.2%; in test [2] it was -15.3%; in test [3] it was -22.1%; in test [4], 5.1%; in test [5], 6.4%; in test [6], -59.1%.
For the compound `CN(C)c1ccccc1C(=O)N/N=C\c1ccc(-c2ccccc2)cc1`, the growth inhibition was 7.05% in test [1]; 4.95% in test [2]; 0.6% in test [3]; 12.3% in test [4]; 0.35% in test [5]; 19.6% in test [6].
As for `COC(=O)c1ccccc1NC(=O)Nc1ncccn1`, the growth inhibition in test [1] is -5.3%; in test [2], 2.4%; in test [3] it was -7.2%; in test [4], -10.1%; in test [5], -11.2%; in test [6] it was -11.5%.
Turning to `CC(C)(C)CC(C)(C)c1ccc(O)c(CN2CCCCC2)c1`, the growth inhibition in test [1] was 10.2%; in test [2] it was 8.55%; in test [3], 26.1%; in test [4] it was -6.7%; in test [5] it was 16.6%; in test [6], 8.65%.
On to `CC(=O)Cc1ncn(-c2cc(C)on2)n1`, for which the growth inhibition in test [1] was -9.4%; in test [2], -20.4%; in test [3], -18.1%; in test [4], 11.6%; in test [5] it was -1.45%; in test [6], -13.7%.
In the case of `COc1ccc(/C(C)=N/N=C\c2cc(OC)c(OC)c(OC)c2)cc1`, the growth inhibition is 6.95% in test [1]; 3.15% in test [2]; -10.8% in test [3]; 14.8% in test [4]; 83.2% (active) in test [5]; 8.2% in test [6].
In the case of `CC(=O)Oc1c(I)cc(Cc2nc(C)oc2C)cc1I`, the growth inhibition in test [1] was -41.1%; in test [2] it was -1.15%; in test [3], 6.5%; in test [4], 1%; in test [5] it was 6.8%; in test [6] it was -4.8%.
With `Cc1nc2ccncc2[nH]1`, the growth inhibition in test [1] was -7.7%; in test [2], -1.3%; in test [3], -17.4%; in test [4], 0.05%; in test [5], -10.6%; in test [6], -8.2%.
`CCCC(=O)Nc1ccc(C2=NNC(=O)C3CC23)cc1` (stereo not given): the growth inhibition in test [1] was 31.2%; in test [2], 26.6%; in test [3], 33.5%; in test [4], -20%; in test [5], 27.9%; in test [6] it was 36.5%.
Regarding `CCC(=O)Cc1nc2n(c1O)/C(=N/C(=O)Nc1ccc(Cl)cc1)N=N2`, the growth inhibition in test [1] was -2.05%; in test [2] it was -7.5%; in test [3] it was -2.9%; in test [4] it was -35.8%; in test [5], -15.2%; in test [6], 11.6%.
As to `ONc1ccc2c(c1)C1C(C3C2C2(Cl)C(Cl)=C(Cl)C3(Cl)C2(Cl)Cl)C2(Cl)C(Cl)=C(Cl)C1(Cl)C2(Cl)Cl` (stereo not given), the growth inhibition in test [1] was 35.8%; in test [2], 13.6%; in test [3], 7.55%; in test [4], 19.6%; in test [5], 24.9%; in test [6], 24.6%.
As for `COC(=O)C1C(O)C(C)C(O)C(C)(O)/C=C/C=C(C)C(=O)Nc2c(C)c(OC(C)=O)c3c(c2O)C(=O)C(C)=C2OCOC(=C23)C(C)=CC(C)(O)C(O)C(C)C1OC(C)=O` (stereo not given), the growth inhibition in test [1] was 4.6%; in test [2] it was -19.9%; in test [3] it was 5.5%; in test [4] it was 4.05%; in test [5], 3.05%; in test [6], 18.8%.
Consider `COc1ccc2c(c1[N+](=O)[O-])CC[C@@H]1[C@@H]2CC[C@]2(C)C(=O)CC[C@@H]12`, for which the growth inhibition in test [1] was 20.9%; in test [2] it was 21.1%; in test [3], 0%; in test [4] it was 37%; in test [5], 12.1%; in test [6], -30.9%.
As for `CC(C)(C)OC(=O)N1CCC2(CC1)C(=O)NCN2c1ccccc1`, the growth inhibition is 23.4% in test [1]; 11.9% in test [2]; -3% in test [3]; 31.2% in test [4]; 0.7% in test [5]; -38.9% in test [6].
Regarding `CC(=O)NC1CCC(CCC2CCCCC2)CC1` (stereo not given), the growth inhibition in test [1] is 0.55%; in test [2], 5.3%; in test [3] it was 2.45%; in test [4], 2.25%; in test [5] it was -5.9%; in test [6], -9.75%.
Take `CC(C)CCNc1ccccc1`: the growth inhibition was 1.55% in test [1]; -7.65% in test [2]; -9.85% in test [3]; -2.8% in test [4]; 3.55% in test [5]; 0.45% in test [6].
For the compound `N#CCC(=O)OCCCc1ccccc1`, the growth inhibition in test [1] was 15.8%; in test [2], 9.2%; in test [3], -1.5%; in test [4], -32.5%; in test [5], 2.65%; in test [6], 0.45%.
On to `O=[N+]([O-])c1cccc(S/N=C/c2ccccc2O)c1`, for which the growth inhibition was 98.8% (active) in test [1]; 99.5% (active) in test [2]; 99.2% (active) in test [3]; 97.5% (active) in test [4]; 99.2% (active) in test [5]; 99% (active) in test [6].
As to `CCOC(=O)CON=c1c2ccccc2ccc2ccccc12`, the growth inhibition in test [1] was 4.05%; in test [2], -5.85%; in test [3] it was -22.5%; in test [4], 3.4%; in test [5], -10.2%; in test [6] it was -2.45%.

The record behind these values is PubChem BioAssay (NCI).
